PubChem BioAssay AID485344 (National Center for Advancing Translational Sciences (NCATS), 2010)
Hit rate of the full screen: of about 340,000 compounds, about 6,900 (2%) were called active. Rule as the data show it: active = inhibition above about 30%; inactive = below that, where a call was filed. Many of the other results were omitted from the sample, so actives are more common in it than they were.

Target: D(2) dopamine receptor (Homo sapiens) (UniProt P14416)
Assay: HTS Assay for Allosteric Antagonists of the Human D2 Dopamine Receptor: Primary Screen for Antagonists; also: 0% is about no effect
Conditions: HEK293 TREx D2 cells, calcium flux, dopamine EC80; at 10 µM; stronger effect = higher value
Excerpt: NIH Chemical Genomics Center [NCGC] NIH Molecular Libraries Probe Centers Network [MLPCN] MLPCN Grant: NS064831-01 Assay Submitter (PI): David Sibley Dopamine receptors (DARs) are involved in the etiology and/or therapy of a number of neuropsychiatric and endocrine disorders. For instance, all receptor-based antiparkinsonian drugs work via stimulating the D2 DAR subtype whereas all FDA-approved antipsychotic agents are antagonists of this receptor. […] There are three different types of allosteric modulators that we are seeking, two of which will stimulate or augment receptor signaling, allosteric agonists and potentiators, while the third, allosteric antagonists, will attenuate receptor signaling. The present primary screening assay measures compound antagonism after an EC80 addition of dopamine by tracking calcium flux in a […], inducible Hek293 Trex D2 cell line.
Freshly passaged cells are plated in 1536 well black, clear bottom plates at a density of 4000 cells/well in 3 ul of complete media containing 1x tetracycline inducer. After an overnight incubation at 30 C in 5% CO2, cells are loaded with 2 ul of the no wash Calcium Assay Kit (ABD Bioquest) and incubated at room temperature for 30 to 90 minutes. Agonist read: A 10 cycle (1 second/cycle) baseline measurement is taken and then the FDSS online 1536 pintool delivers 23 nl of compound library (as well as dopamine controls) to the plate. The plate is measured for kinetically at 1 cycle/sec for 180 seconds. Following the 180 second read, 1 ul of an EC80 (negative modulation assay) is delivered by an onboard pipette head. Measurements are taken kinetically for an additional 180 seconds.

Chain of D(2) dopamine receptor (Homo sapiens) (P14416 whole entry, looked up): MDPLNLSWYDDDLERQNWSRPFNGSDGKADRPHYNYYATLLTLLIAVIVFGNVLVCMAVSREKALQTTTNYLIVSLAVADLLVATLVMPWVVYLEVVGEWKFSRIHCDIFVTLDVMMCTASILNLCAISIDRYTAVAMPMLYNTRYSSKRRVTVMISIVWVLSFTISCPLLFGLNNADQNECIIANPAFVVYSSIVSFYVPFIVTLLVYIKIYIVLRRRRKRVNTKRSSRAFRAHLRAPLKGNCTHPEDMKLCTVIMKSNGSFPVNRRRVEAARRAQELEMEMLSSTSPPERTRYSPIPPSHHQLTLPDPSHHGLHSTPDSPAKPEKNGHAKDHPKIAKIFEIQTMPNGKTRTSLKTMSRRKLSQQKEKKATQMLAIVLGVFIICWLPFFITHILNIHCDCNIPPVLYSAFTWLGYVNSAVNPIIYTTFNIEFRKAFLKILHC

Row | Compound | inhibition
1 | O=C(CSc1ncnc2sccc12)N1CCN(C(=O)c2cccs2)CC1 | 30% (inactive)
2 | C=CCN1C(=O)C(O)(CC(=O)c2ccccn2)c2ccccc21 (stereo unspecified) | 3.67% (inactive)
3 | O=C(OCC(=O)N1CCCCCC1)c1cnc(Cl)c(Cl)c1 | -0.916% (inactive)
4 | COc1cc(CC(=O)N/N=C/c2ccccc2)c([N+](=O)[O-])cc1OC | 77% (active)
5 | O=C1COc2ccc(C(=O)CSc3ccc(Br)cc3)cc2N1 | 11.8% (inactive)
6 | COc1cccc(C(=O)N2CCCC(CCC(=O)NCc3ccc(F)c(F)c3)C2)c1 (stereo unspecified) | 34.4% (active)
7 | OCC[C@H]1C[C@@H](O)[C@H](O)[C@@]2(OCCc3ccccc32)O1 | 3.29% (inactive)
8 | CCOc1cccc2cc(C(=O)OCC(=O)Nc3c(C)cccc3CC)c(=O)oc12 | 17.6% (inactive)
9 | CCOC(=O)c1cc(-c2ccccc2C)n(Cc2cc(C)no2)n1 | 9.49% (inactive)
10 | CCOC(=O)CNC(=O)CSc1nnc(COc2ccc(Cl)cc2)n1CC | 32.9% (active)
11 | Cc1ccc(C(C)(C)C)c(OCCCCN2CCCC2)c1 | 31% (active)
12 | O=C(OCC(=O)N1CCN(C(=O)c2ccco2)CC1)c1ccc(Cl)c(Cl)c1 | 20.1% (inactive)
13 | COc1ccccc1CNC(=O)COC(=O)CNS(=O)(=O)c1ccc(NC(C)=O)cc1 | 4.15% (inactive)
14 | Cc1cccc(-n2c(C)cc(/C=N\NC(=O)c3cccs3)c2C)c1 | 2.76% (inactive)
15 | CCN(c1ccccc1)S(=O)(=O)c1ccc(OCC(=O)N2CCCC2)cc1 | -6.24% (inactive)
16 | COc1ccc(OCCCC(=O)Nc2cccc(S(=O)(=O)N3CCCCCC3)c2)cc1 | -0.774% (inactive)
17 | COc1ccccc1CNC(=O)COC(=O)c1sc(C)nc1C | 16.2% (inactive)
18 | COc1ccccc1CNC(=O)CCCN1C(=O)NC2(CCCC2)C1=O | 0.109% (inactive)
19 | Cc1c(CN2CCCC(C(=O)c3cccc(Cl)c3)C2)c(=O)n(-c2ccccc2)n1C (stereo unspecified) | -0.0762% (inactive)
20 | COC(=O)c1ccc(COC(=O)CNC(=O)c2cccc(OC)c2)o1 | -4.34% (inactive)
21 | CC1(C)OC(=O)N2CCc3ccccc3C21C (stereo unspecified) | 40.5% (active)
22 | O=C(CN1CCCCC1)Nc1ccccc1C(=O)NC1CC1 | 7.71% (inactive)
23 | N#Cc1ccc(C(=O)OCC(=O)NC(=O)NC2CCCCC2)cc1 | -34.5% (inactive)

Row | Compound | inhibition
24 | COc1ccc(C(=O)NCCc2ccc(S(N)(=O)=O)cc2)cc1OC | 14% (inactive)
25 | Cc1c(CC(=O)N2CCN(C(=O)C3COc4ccccc4O3)CC2)c(=O)oc2c(O)c(O)ccc12 (stereo unspecified) | 60% (active)
26 | COc1cc(C(=O)N2CCN(C/C=C/c3ccccc3)CC2)cc(OC)c1C | 0.0553% (inactive)
27 | O=C(O)C(c1ccccc1)C1(O)CCCCC1 (stereo unspecified) | 2.2% (inactive)
28 | Cc1ccc(CNC(=O)COc2ccc(S(=O)(=O)NC(C)C)cc2)cc1 | 6.5% (inactive)
29 | OCCC1CN(Cc2cnc(-c3ccccc3)s2)CCN1CCc1ccccc1 (stereo unspecified) | -6.7% (inactive)
30 | CCOC(=O)C1CCCN(CCSc2ccc(C)cc2)C1 (stereo unspecified) | 43.5% (active)
31 | Cc1ccc(C)c(N2CCN(C(=O)CCCCn3c(=O)[nH]c4ccccc4c3=O)CC2)c1 | -2.01% (inactive)
32 | CC(C)(O)C#Cc1ccc(CN2CCC(CO)(CCc3ccccc3)CC2)cc1 | 14.6% (inactive)
33 | COc1ccc(-c2nn(-c3ccccc3)cc2/C=C\C(=O)Nc2ccc(C(=O)O)cc2)cc1 | 0.137% (inactive)
34 | COc1cccc(CNS(=O)(=O)c2ccc3c(c2)CC(C)N3C(C)=O)c1 (stereo unspecified) | -5.54% (inactive)
35 | Cc1ccc(C(=O)CN2C(=O)NC3(CCOc4ccccc43)C2=O)s1 (stereo unspecified) | -0.39% (inactive)
36 | CCN(C(=O)CSc1ncnc2sccc12)c1c(N)n(Cc2ccccc2)c(=O)[nH]c1=O | -15.3% (inactive)
37 | CC(Oc1ccccc1)C(=O)Nc1c2c(nn1-c1ccccc1)CS(=O)C2 (stereo unspecified) | 30.2% (active)
38 | COc1ccc(CNC(=O)COC(=O)c2c(C)nn(-c3ccccc3)c2C)cc1OC | 5.14% (inactive)
39 | O=C(CN1CCN(C(=O)c2ccco2)CC1)Nc1ccc(Cl)c(C(F)(F)F)c1 | 0.954% (inactive)
40 | CC(CCc1ccccc1)NC(=O)c1ccc(Br)o1 (stereo unspecified) | -19.1% (inactive)
41 | CCCc1cc(=O)[nH]c(SCC(=O)N2CCN(S(=O)(=O)c3ccc(C)cc3C)CC2)n1 | 40.9% (active)
42 | CN1CCN(S(=O)(=O)c2ccc(N3CCN(c4ccccc4O)CC3)c([N+](=O)[O-])c2)CC1 | 6.91% (inactive)
43 | CCOc1ccc(NC(=O)COC(=O)C2CCC(=O)N2)c([N+](=O)[O-])c1 (stereo unspecified) | -10.6% (inactive)
44 | Cc1ccc(NC(=O)C(c2ccccc2)N2CCN(C(=O)c3ccco3)CC2)cc1 (stereo unspecified) | -0.875% (inactive)
45 | CC(=O)Nc1ccc(N2C(=O)C3C4C=CC(CC4)C3C2=O)cc1 (stereo unspecified) | 2.36% (inactive)
46 | COc1cc(C(=O)NC2CCN(Cc3ccccc3)CC2)cc(Cl)c1OC(C)C | 47.6% (active)
